Cruzain inh noDet: qHTS Assay for Promiscuous and Specific Inhibitors of Cruzain (without detergent). Cruzipain (Trypanosoma cruzi), P25779. 200,000 tested, 2.3% active. Potency, µM, hits mostly inhibitors. AID 1476, 2009. purified cruzain, Z-FR-AMC fluorescence, no detergent; further: nearly all actives have a fitted effect of over 40% in size
Target sequence (P25779 123-467 limits assumed): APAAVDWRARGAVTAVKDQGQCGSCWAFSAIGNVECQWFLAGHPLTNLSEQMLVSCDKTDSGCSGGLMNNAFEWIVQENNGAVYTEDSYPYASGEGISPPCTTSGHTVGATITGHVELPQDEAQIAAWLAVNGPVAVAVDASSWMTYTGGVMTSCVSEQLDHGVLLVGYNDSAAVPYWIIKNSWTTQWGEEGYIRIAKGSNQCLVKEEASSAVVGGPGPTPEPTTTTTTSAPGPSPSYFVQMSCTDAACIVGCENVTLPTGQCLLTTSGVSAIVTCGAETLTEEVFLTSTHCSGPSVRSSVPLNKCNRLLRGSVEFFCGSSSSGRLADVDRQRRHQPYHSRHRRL
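Detergent-free condition (0.00005% Triton X-100) in acetate buffer pH 5.5 with DTT. 1.5 nM enzyme and compound were pre-mixed 15 min, then 2 uM Z-FR-AMC substrate added; reaction progress from fluorescence change between first and third reads (60 s).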
Cruzain inh Det: qHTS Assay for Promiscuous and Specific Inhibitors of Cruzain (with detergent) | purified cruzain, Z-FR-AMC fluorescence, 0.01% Triton | Cruzipain (Trypanosoma cruzi), P25779 | 200,000 tested, 0.43% active | Potency, µM, hits mostly inhibitors; further: nearly all actives have a fitted effect of over 40% in size
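Detergent-containing run (0.01% Triton X-100) in acetate buffer pH 5.5 with 5 mM DTT: enzyme at 1.5 nM final, 15 min compound preincubation at room temperature, then 2 uM Z-FR-AMC substrate. Activity taken as 60 s fluorescence increase at 360/450 nm.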
Each line names hits and unclear results; the compound was inactive in the other large screens. Only some compounds are listed: those with a hit (about 2.5% of all), similar ones and a draw of the others. The call rests on the fitted dose curve; in most records, active means well fitted curve in the direction sought with a large enough effect; inconclusive means small, poorly fitted or top-dose-only effect, or another doubt; inactive means no such curve, though single readings can be large; an effect the other way counts as inactive or inconclusive.

O=C(CCN1CCCCC1)c1csc2ccccc12	Cruzain inh noDet 2.5µM
Cc1oc2c(cc(NS(=O)(=O)c3ccc(Br)cc3)c3ccccc32)c1C(=O)OCc1ccccc1	none
COc1ccc(/C=N/Nc2ccccc2)cc1Cn1nc(C)c([N+](=O)[O-])c1C	Cruzain inh noDet 13µM
COc1ccc(C2=C(C)C(=O)N(Cc3ccc(C(=O)Nc4cc(C)ccc4C)cc3)S2(=O)=O)cc1	Cruzain inh noDet inconclusive
COc1ccc(-c2noc(-c3ccc(N4CCOCC4)c([N+](=O)[O-])c3)n2)cc1OC	none
CCc1ccccc1NC(=O)Cn1cc2c(n1)CCC(C)C2 (stereo unspecified)	none
Cc1cn2c(=O)cc(COC(=O)c3cccc(NC(=O)COc4ccccc4Cl)c3)nc2s1	none
COc1cc(OC)cc(C(=O)Nc2cc3c(cc2N2CCCC2)n(C)c(=O)c(=O)n3C)c1	none
COc1ccc(NC(=O)CN2C(=O)COc3ccc(S(=O)(=O)N4CCCCC4)cc32)cc1Cl	none
CCCOc1ccc(-c2nn(-c3ccccc3)cc2/C=C2\SC(N)=NC2=O)cc1	Cruzain inh noDet inconclusive
O=C(NC(=S)Nc1ccc(N2CCOCC2)c(Cl)c1)c1sc2ccccc2c1Cl	Cruzain inh noDet inconclusive
Cc1ccc(C(=O)NCCc2sc(C)nc2C)cc1	Cruzain inh noDet inconclusive, Cruzain inh Det 25µM
CC(C)CC(C(=O)Nc1ccc2c(c1)OCCO2)N1C(=O)c2ccccc2C1=O (stereo unspecified)	none
CCCCNC(=O)[C@@H](c1ccccc1)N1Cc2ccccc2C1=O	none
CCOC(=O)c1ccc(OCC2c3cc(OC)c(OC)cc3CCN2C(=O)Cc2ccc(OC)c(OC)c2)cc1 (stereo unspecified)	Cruzain inh noDet inconclusive
CC1=NN(C(N)=S)C(=O)C1N=Nc1c(C)cc(C)cc1C (stereo unspecified)	Cruzain inh noDet 13µM
Cc1nc(C)c(CCNC(=O)c2ccc(C(F)(F)F)cc2)s1	none
CC(C)(C)c1ccc(C(=O)NC(Cc2c[nH]c3ccccc23)C(=O)OCC(=O)c2ccccc2)cc1 (stereo unspecified)	Cruzain inh noDet inconclusive
Cc1ccc(Nc2nc(-c3ccc(S(=O)(=O)N4CCCC4)cc3)cs2)cc1C	Cruzain inh noDet 13µM
C[N+](C)(N)CCC[N+](C)(C)N	none
CCn1nc(C)c2c(-c3ccccc3)cc(=O)n(C(C)C(=O)NCCC(C)C)c21 (stereo unspecified)	Cruzain inh noDet inconclusive
Cc1cc(C)cc(NC(=O)C2CCCN(S(=O)(=O)c3cccc4nsnc34)C2)c1 (stereo unspecified)	none
CCCCOc1ccc(CNC(=O)CCCN2C(=O)CSc3c2c(C)nn3-c2ccccc2)cc1	Cruzain inh noDet inconclusive
O=C(c1ccc2c(c1)N(Cc1ccc(Cl)cc1)C(=O)c1ccccc1S2(=O)=O)N1CCC(Cc2ccccc2)CC1	Cruzain inh noDet 12.6µM
COc1ccc(S(=O)(=O)N(C)CC(=O)Nc2ccc3c(c2)OCO3)cc1	none
CCc1cccc(NC(=O)C(Cc2ccccc2)NS(=O)(=O)c2cccs2)c1 (stereo unspecified)	none
O=C1c2ccccc2C(=O)C12OC2c1ccc(Cl)cc1 (stereo unspecified)	none
Cc1ccc(SCc2nc(-c3ccc(C(=O)NCc4ccccc4Cl)cc3)oc2C)cc1	Cruzain inh noDet inconclusive
O=C(Nc1nnc(C2CC2)s1)c1cc2c(s1)CCCCCC2	Cruzain inh noDet 6.3µM
CC1CCc2c(sc(NC(=O)c3ccc(-c4ccccc4[N+](=O)[O-])o3)c2C#N)C1 (stereo unspecified)	Cruzain inh noDet 10µM
Cc1ccccc1OCc1nc(-c2ccc(-n3cccc3)cc2)no1	Cruzain inh noDet inconclusive
COc1ccc(CNC(=O)c2cnc(N3CCCC3)nc2C)cc1	none
COc1ccc(C)cc1NC(=O)c1cc2c(s1)-c1ccccc1SC2	Cruzain inh noDet 16µM
Cc1ccc(CNC(=O)c2ccc(CS(=O)(=O)c3ccccc3C)o2)cc1	none
CC1CC(C)CN(C(=O)COC(=O)CCc2nc3ccccc3c(=O)[nH]2)C1 (stereo unspecified)	none
CCOc1cccc(C2c3[nH]c4ccccc4c3CCN2C(=O)CSc2ccccc2)c1 (stereo unspecified)	Cruzain inh noDet inconclusive
Cc1cccc(NC(=O)CN2C(=O)S/C(=C\C(=O)Nc3ccc(Cl)cc3)C2=O)c1	Cruzain inh noDet 13µM
N#Cc1c(NC2CCCCC2)nc(-c2ccco2)c2c1CCCC2	Cruzain inh noDet 25µM, Cruzain inh Det 16µM
CCc1cccc(NC(=O)Cn2c(=O)n3nc(-c4cccc(F)c4)nc3c3ccccc32)c1	none
N/C(CC/C(N)=N/O)=N\O	none
Nc1ncnc2c1ncn2[C@@H]1O[C@H](CO)[C@H](O)[C@H]1O	none
COc1ccc2c(c1)NC(c1ccc(F)cc1)=NC(c1ccc(F)cc1)=N2	Cruzain inh noDet inconclusive
CCCCc1cc(=O)oc2c(CN3CCCC3)c(O)ccc12	Cruzain inh noDet inconclusive, Cruzain inh Det 25µM
COC(=O)[C@H](Cc1ccccc1)NC(=O)O[C@@H]1C(=O)c2ccc(OC)cc2O[C@H]1c1ccc2c(c1)OCO2	none
Cc1ccccc1C(=O)Oc1cc(-c2ccc3c(c2)OCO3)cc(=O)c2c(C)oc(C)c12	Cruzain inh noDet 20µM
O=C(NCCN1C(=O)S/C(=C\c2ccc(Cl)c(Cl)c2)C1=O)c1ccc2c(c1)C(=O)N(Cc1ccncc1)C2=O	Cruzain inh noDet 12.6µM
Cc1ccc2nc(/C(C#N)=C/c3ccc(-c4cccc([N+](=O)[O-])c4)o3)[nH]c2c1	Cruzain inh noDet inconclusive
COc1ccc(CC(=O)N2CCc3c([nH]c4ccccc34)C2c2ccc(SC)cc2)cc1 (stereo unspecified)	Cruzain inh noDet 25.1µM
CCCOc1ccc(C2=NC(c3ccc(F)cc3)=Nc3ccc(OC)cc3N2)cc1	Cruzain inh noDet 10µM
Cc1csc2nc(COC(=O)CNC(=O)c3ccccc3Cl)cc(=O)n12	Cruzain inh noDet 20µM, Cruzain inh Det 25µM
CC(C)CN(CC#N)CC(C)C	none
COc1cc(OC)c(OC)cc1CN1CCc2nc(Nc3ccc4c(c3)OCCO4)ncc2C1	none
O=C(Nc1ccc(Cl)c(C(F)(F)F)c1)C(Cc1ccccc1)NS(=O)(=O)c1ccc(Br)s1 (stereo unspecified)	Cruzain inh noDet 4µM
CN1CCc2nc3sc(C(=O)C45CC6CC(CC(C6)C4)C5)c(N)c3cc2C1	Cruzain inh noDet 12.6µM, Cruzain inh Det inconclusive
COc1ccc(CNc2ccccc2)cc1Br	none
CCOC(=O)c1cc(C)n(CC2CCC(C(=O)Nc3ccc(C)cc3)CC2)c1C (stereo unspecified)	none
COc1cc(CNc2cccc(F)c2)cc(Br)c1O	Cruzain inh noDet 25.1µM
Oc1ccc(C=Nc2cccc3ncccc23)c(O)c1	none
O=C(Nc1cccc(Cl)c1Cl)c1ccc2c(c1)N(Cc1cccc(Cl)c1)C(=O)c1ccccc1S2(=O)=O	Cruzain inh noDet 3.98µM
O=C(N=Nc1c(O)[nH]c2ccccc12)c1cccc(S(=O)(=O)N2CCCCC2)c1	none
O=C(Nc1ccccc1)c1ccc(NCC2CCCO2)c([N+](=O)[O-])c1 (stereo unspecified)	none
O=c1cc(CN2CCN(c3ccccc3F)CC2)c2cc(O)c(-c3ccccc3)cc2o1	Cruzain inh noDet 7.94µM
O=C(Nc1nc(-c2cccs2)c(-c2cccs2)s1)C1(c2ccccc2)CC1	Cruzain inh noDet 10µM
